# Laboratory results reported in PubChem BioAssay (EPA / NIEHS).
# Activity calls are given as the source filed them. The calls were made as follows: active = hit-call score of the fitted dose curve at least 0.9, where 1 is the maximum; inactive = score below 0.9.
# Assay: ATG_PXRE_CIS: Attagene CIS-FACTORIAL HepG2 Assay for human Pregnane X Receptor Element (PXRE) (AID 2282957)
# Settings: HepG2 Attagene CIS-FACTORIAL PXRE reporter, mRNA; actives raise or lower the signal
# Procedure: ATG_CIS is a cell-based, multiplexed-readout assay that uses HepG2, a human liver cell line, with measurements taken at 24 hours after chemical dosing in a 24-well plate.ATG_PXRE_CIS is one of 52 assay component(s) measured or calculated from the ATG_CIS assay. It is designed to make measurements of mRNA induction, a form of inducible reporter, as detected with fluorescence intensity signals by Reverse transcription polymerase chain reaction (RT-PCR) and Capillary electrophoresis technology.Data from the assay component ATG_PXRE_CIS was analyzed into 1 assay endpoint. This assay endpoint, ATG_PXRE_CIS, was analyzed with bidirectional fitting relative to DMSO as the negative control and baseline of activity. Using a type of inducible reporter, measures of mRNA for gain or loss-of-signal activity can be used to understand the reporter gene at the transcription factor-level as they relate to the gene NR1I2. Furthermore, this assay endpoint can be referred to as a primary readout, because this assay has produced multiple assay endpoints where this one serves a reporter gene function. To generalize the intended target to other relatable targets, this assay endpoint is annotated to the nuclear receptor intended target family, where the subfamily is non-steroidal.
# Human liver HepG2 cells are transiently transfected with multiple reporter transcription units (MRTUs) in 6-well plates using FuGene 6 reagent (Roche; 3 ml FuGene/1 mg DNA). The MRTU constructs are regulated by a cis-regulating element (promoter). […] A major difference between the CIS and TRANS system is that in CIS activities of endogenous TFs are measured, whereas the TRANS assay evaluates changes in activities of exogenous, chimeric NR-Gal4 proteins. […] At the end of 24 hour incubation, total RNA was isolated using TriZol reagent (Invitrogen). The isolated RNA is then reverse-transcribed using oligo(dT) primer and Mo-MLV reverse transcriptase (Invitrogen) with DNAse I (Ambion) treatment for 30 min. The one-tenth of the produced cDNA was amplified by PCR using Taq DNA polymerase (Invitrogen) and two reporter sequence-specific primers. The PCR products were fluorescently labeled by primer extension with 6-arboxyfluorescein (6-FAM) 5'-labeled reporter sequence-specific primer (2 min at 95 C, 20 s at 68 C and 10 min at 72 C) and these products were digested with 5U of HpaI (New England Biolabs) for 2h at 37 C. The fragments were purified using Qiaquick PCR columns (Qiagen), analyzed on an ABI 3130xL genetic analyzer (Applied Biosystems) with peak positions identified by using a set of X-rhodamine (ROX)-labeled MapMarker1000 molecular weight standards (BioVentures). The raw capillary electrophoresis data was processed using Attagraph software (Attagene).
Compound,outcome,AC50
Cc1ccc(OC(=O)c2ccccc2O)cc1,inactive,
CCCCCCOC(=O)CCC,,24.8 µM (active)
CCOC(=O)CC(C)O (stereo not given),inactive,
CCCCCCCCCCCC(=O)OCC(O)CO (stereo not given),,169 µM (active)
CCCC1O[C@@H]2C[C@H]3[C@@H]4CCC5=CC(=O)C=C[C@]5(C)[C@H]4[C@@H](O)C[C@]3(C)[C@]2(C(=O)CO)O1 (stereo not given in full),,4.12 µM (active)
OCC(O)c1ccccc1 (stereo not given),inactive,
CCc1ncc(C)[nH]1,inactive,
CCCCCCCCCCCC(=O)OC[C@@H](O)[C@H]1OC[C@H](O)[C@H]1O,inactive,
CCCCCCCCCCCCN1CCCCCC1=O,,1.46 µM (active)
O=C1NC2NC(=O)NC2N1 (stereo not given),,27.9 µM (active)
Cc1cc(C)nc(NS(=O)(=O)c2ccc(N)cc2)n1,,46.5 µM (active)
NCC1CCCC(CN)C1 (stereo not given),inactive,
COc1cc(CCC(C)=O)ccc1O,inactive,
C=CCCCCCCCCCC,inactive,
Nc1ccn([C@H]2CS[C@@H](CO)O2)c(=O)n1,inactive,
OCc1ccc(Cl)cc1Cl,inactive,
C=CC(=C)CCCC(C)(C)OC(C)=O,inactive,
CC1(C)C(=O)N(Cl)C(=O)N1Br,,62.7 µM (active)
C=CCOC(=O)CCCCCC,inactive,
CCCCCCCC/C=C\CCCCCCCC(=O)OCC,inactive,

Compound,outcome,AC50
CCCCSCCCC,inactive,
C=CC(=O)OCCC#N,,62.5 µM (active)
CC(C)C(OC(=O)c1ccccc1)C(C)(C)COC(=O)c1ccccc1 (stereo not given),,1.27 µM (active)
C=C(C)C1CC=C(C)C(=O)C1 (stereo not given),,33.4 µM (active)
CCNCCO,inactive,
CC(C)c1ccccc1O,,81.1 µM (active)
CCCCCCCCCCCCS(=O)(=O)Cl,inactive,
CC1=NN(c2ccc(S(=O)(=O)O)cc2)C(=O)C1,inactive,
FC(F)(F)COCC(F)(F)F,inactive,
CC(=O)Nc1ccc(C(=O)CCl)cc1,inactive,
CCCC[O][Al]([O]CCCC)[O]CCCC,inactive,
CCOC(=O)[C@@H](C)Oc1ccc(Oc2nc3ccc(Cl)cc3o2)cc1,inactive,
O=C1OC[C@H](Cc2cccc(O)c2)[C@H]1Cc1cccc(O)c1,,5.12 µM (active)
Nc1ccccc1[N+](=O)[O-],inactive,
CCC(C)c1cc([N+](=O)[O-])cc([N+](=O)[O-])c1OC(=O)OC(C)C (stereo not given),,0.731 µM (active)
O=c1[nH]c(=O)c2cn[nH]c2[nH]1,inactive,
O=[N+]([O-])c1ccc(O)cc1C(F)(F)F,,84.1 µM (active)
OC[C@H]1O[C@@H](Oc2ccc(O)cc2)[C@H](O)[C@@H](O)[C@@H]1O,inactive,
Cc1cccc(Nc2ccccc2)c1,,26.6 µM (active)
NCCNc1cccc2ccccc12,inactive,
